Shown are actives, neighbours in structure and some others; about 1.6% of the full set was active somewhere.
NSD2 inh – inhibitors of human histone methyltransferase NSD2. O96028. NSD2 peptide methylation, AlphaScreen, 120 min. inhibition, % at 12.5 µM. hit rate 0.54% among 310,000; in the data active = inhibition above about 50%
SIRT5 block – inhibitors of human sirtuin-5 desuccinylase; Q9NXA8; hit rate 1.1% among 330,000; Purified SirT5, succinyl-peptide AMC, trypsin-coupled fluorescence; inhibition, % at 15 µM; in the data active = inhibition above about 15%
Target sequence (Q9NXA8 whole entry, looked up): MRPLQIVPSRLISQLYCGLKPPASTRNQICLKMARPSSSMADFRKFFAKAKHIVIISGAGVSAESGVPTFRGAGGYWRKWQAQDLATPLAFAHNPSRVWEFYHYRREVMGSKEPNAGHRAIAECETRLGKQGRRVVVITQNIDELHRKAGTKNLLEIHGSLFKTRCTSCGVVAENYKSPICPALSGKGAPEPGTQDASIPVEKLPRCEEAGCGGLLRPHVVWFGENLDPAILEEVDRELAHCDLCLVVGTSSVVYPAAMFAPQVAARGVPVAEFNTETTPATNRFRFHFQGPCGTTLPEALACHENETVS
Casp6 inh – caspase-6 (human) enzyme inhibition; purified caspase-6, Z-VEID-R110 cleavage fluorescence; inhibition, % at 12.5 µM; hit rate 0.53% among 350,000; AID 686996;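 active = mean inhibition across replicates at least about 35%, with every replicate also reaching that limit, limit read from the data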;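 note: 0% = median of neutral control wells and 100% = no fluorescence left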
Target sequence (P55212 24-179 limits assumed): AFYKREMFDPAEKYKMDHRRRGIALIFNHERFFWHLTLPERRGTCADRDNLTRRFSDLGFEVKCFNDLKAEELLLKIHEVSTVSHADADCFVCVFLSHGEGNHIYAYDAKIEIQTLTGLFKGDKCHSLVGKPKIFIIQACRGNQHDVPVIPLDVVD
Target sequence (P55212 194-293 limits assumed): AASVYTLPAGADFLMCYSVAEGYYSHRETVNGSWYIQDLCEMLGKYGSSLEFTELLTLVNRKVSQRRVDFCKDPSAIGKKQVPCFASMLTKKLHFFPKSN
SUMO HTRF inh – SUMOylation inhibition | P63279 | HTRF SUMOylation assay, SAE1/SAE2 + UBC9, in vitro | inhibition, % at 35 µM | hit rate 0.36% among 290,000 | AID 2006; in the data active = inhibition above about 50%, passing the limit was not always enough
Alpha artifact – interferes with AlphaScreen signal, flagging NSD2 false positives. AC35, µM (doses to about 10 µM), for the others: at the top dose activity change, negative = signal loss. AlphaScreen artifact counterscreen, preloaded methylated H4 peptide. hit rate 9.4% among 1,500. AID 1053174. shares compounds with NSD2 inh; call rule not given here
Numbers without * were called inactive; nt = no result shown.

SMILES	NSD2 inh	SIRT5 block	Casp6 inh	SUMO HTRF inh	Alpha artifact
COCCN(C(=O)CCC(=O)Nc1ccccn1)C(C(=O)NC(C)C)c1ccc(C)cc1 (stereo unspecified)	60*	1	nt	8	-5%
Cc1c(C(=O)N2CCN(c3ccc(F)cc3)CC2)sc2ncnc(N3CCN(c4ccccn4)CC3)c12	59*	-4	1	-17	-6%
CCCNC(=O)Nc1ccc2c(c1)OC[C@H](C)N(C(=O)c1ccccc1F)C[C@@H](C)[C@H](OC)CN(C)C2=O	nt	2	0	nt	nt
COc1cccc(S(=O)(=O)Nc2ccc3c(c2)OC[C@H](C)NC[C@H](C)[C@@H](OC)CN(C)C3=O)c1	nt	0	-1	nt	nt
COc1ccc(NC(=O)N(C)C[C@H]2Oc3ccc(NC(=O)NC(C)C)cc3C(=O)N([C@@H](C)CO)C[C@H]2C)cc1	nt	3	1	nt	nt
C=CCn1c(NC(=O)c2ccco2)c(S(=O)(=O)c2ccccc2)c2nc3ccccc3nc21	nt	nt	nt	34	nt
CCCCN(C)CCCNC(=O)Cn1cc2c(n1)-c1c(oc(C(=O)N3CCCC3)c1C)CC2	16	nt	6	nt	nt
C[C@@H]1CN([C@@H](C)CO)C(=O)c2cc(NC(=O)c3ccncc3)ccc2O[C@@H]1CN(C)Cc1ccc(Cl)c(Cl)c1	nt	-13	0	nt	nt
O=C1C(Cl)=C(Nc2ccc3cn[nH]c3c2)C(=O)c2ccccc21	nt	-2	4	42	nt
COc1cc(/C=C/c2cccc[n+]2C)ccc1OCC(=O)Nc1ccccc1C	131*	1	-16	13	-3%
CC(=O)NCCN1C(=O)C2C3c4ccccc4C(c4ccccc43)C2C1=O (stereo unspecified)	76*	-3	0	10	-4%
CCOc1cc(N2CCOCC2)c(OCC)cc1NC(C)C(=O)N1CCN(CC)CC1 (stereo unspecified)	90*	15*	70*	27	2%
COc1cc(NC(=O)c2[nH]c(C)c(C(C)=O)c2C)cc(OC)c1OC	121*	3	3	9	-5%
CNCCCOc1cccc(Oc2ccccc2)c1	127*	2	1	5	0%
O=C(Nc1ccc2c(c1)[C@@H]1C[C@@H](CC(=O)N3CCCCC3)O[C@@H](CO)[C@@H]1O2)C1CCOCC1	nt	0	-1	nt	nt
Cc1ccc(Cl)c2c1NC(=O)C2(O)CC(=O)c1ccc(Br)cc1 (stereo unspecified)	10	nt	nt	-2	nt
CSc1nc(N)nc(N(C)C)n1	61*	-5	-1	-8	1%
COc1ccc(OC)c(/C=C2\N=C(c3ccccc3)OC2=O)c1	-2	-1	-1	7	nt
CC1(C)CC(N=C2C=CC3=NC45CCCCC4CC4=C(CCCC4)N5C3=C2)CC(C)(C)N1 (stereo unspecified)	64*	nt	nt	nt	-6%
C[C@H]1CN([C@@H](C)CO)S(=O)(=O)c2ccc(C#CC3(O)CCCC3)cc2O[C@@H]1CN(C)C(=O)c1cccnc1	nt	0	3	nt	nt
COCC(=O)Nc1ccc2c(c1)C(=O)N(C)C[C@H](OC)[C@H](C)CN(C(=O)Cc1ccccn1)[C@@H](C)CO2	nt	-3	4	nt	nt
COc1ccc2c3c([nH]c2c1)[C@@H](CO)N(C(=O)Nc1ccc(F)cc1)CC31CN(C(=O)c2ccccc2F)C1	nt	1	0	nt	nt
CC(=O)NN1C(=O)/C(=C\c2ccccc2)SC1=S	nt	nt	nt	23	nt
O=[N+]([O-])c1ccc(N(CC(O)CN2CCCCC2)S(=O)(=O)c2ccccc2)cc1 (stereo unspecified)	68*	-1	-4	2	-1%
C=CCC1C=C(Cc2ccccc2)CC(CC=C)N1 (stereo unspecified)	54*	-4	3	12	-4%
SMILES	NSD2 inh	SIRT5 block	Casp6 inh	SUMO HTRF inh	Alpha artifact
Cn1c(=O)[nH]c(=O)c2c1nc(N/N=C/c1cccnc1)n2Cc1ccc(Cl)cc1	0	-2	0	20	nt
COC(=O)C[C@H]1C[C@H]2c3cc(N(C)C)ccc3O[C@H]2[C@@H](CO)O1	nt	-2	0	nt	nt
CNCc1ccc(OCc2ccccc2)c(OC)c1	53*	nt	nt	-3	-1%
O=C(Nc1ccc(Cl)cc1Cl)c1cc2ccccc2o1	-2	-1	-4	14	nt
C=CCn1c(SCC(=O)N2CCN(c3ccccc3)CC2)nnc1-c1ccco1	84*	-3	-2	21	-5%
O=C1C(=O)C(Cl)=C(Cl)C(Cl)=C1Cl	91*	nt	nt	nt	-12%
COc1ccc(CC(=O)NC(C)c2nnc(SCC(=O)c3ccc(OC)cc3)n2C)cc1 (stereo unspecified)	-2	-2	-2	24	nt
O=C(C[C@H]1C[C@H]2c3cc(NS(=O)(=O)c4ccc(F)cc4)ccc3O[C@H]2[C@H](CO)O1)N1CCOCC1	nt	-12	0	nt	nt
C[C@@H]1CCCCO[C@@H](CN(C)Cc2ccc(C(F)(F)F)cc2)[C@@H](C)CN([C@H](C)CO)C(=O)c2cc(NS(=O)(=O)c3ccc(F)cc3)ccc2O1	nt	4	-4	nt	nt
Cc1ccc(NC(=O)CC2=NC(=O)C(CC(=O)Nc3ccccc3F)S2)cc1 (stereo unspecified)	71*	2	2	14	0%
COc1ccc(S(=O)(=O)N(C)C[C@H]2OCCCC[C@H](C)Oc3ccc(NS(=O)(=O)c4ccccc4)cc3C(=O)N([C@H](C)CO)C[C@H]2C)cc1	nt	14	1	nt	nt
O=C1C(Cl)=C(N2CCC(C(=O)O)CC2)C(=O)c2ccccc21	102*	nt	nt	nt	2%
CC1Cc2ccccc2N1C(=O)COc1cccc(-n2cnnn2)c1 (stereo unspecified)	130*	nt	nt	5	-2%
O=C(c1ccc(N2CCOCC2)c([N+](=O)[O-])c1)N1CCN(Cc2ccccc2)CC1	120*	-2	1	13	-3%
O=C1NC2=C(CCc3ccccc32)C(c2ccccc2)N1 (stereo unspecified)	93*	-6	-3	18	-2%
O=C1c2cccc(Cl)c2C(=O)c2c1cccc2N1CCCC1	74*	nt	nt	nt	1.1µM*
CCCN(CCC)CCCNC(=S)Nc1ccc2nc(N3CCN(CC)CC3)cc(C)c2c1	70*	4	-62	4	-10%
N#Cc1c(Cl)nc2c(c1C#N)CCCC2	61*	0	0	0	1%
COCC(=O)N1[C@H](CO)[C@H](c2ccccc2)C12CN(C(=O)c1cccnc1)C2	nt	3	1	nt	nt
CC(C(=O)Nc1ccc(O)cc1C(=O)O)N1C(=O)/C(=C\c2cccs2)SC1=S (stereo unspecified)	83*	8	46*	35	-5%
O=C(CC1SC2=NCCN2C1=O)Nc1ccccc1 (stereo unspecified)	115*	nt	nt	1	-3%
C[C@@H]1CN([C@H](C)CO)C(=O)c2ccccc2-c2ccccc2CO[C@@H]1CN(C)Cc1cccc(C(F)(F)F)c1	nt	5	-1	nt	nt
CCOC(=O)c1cc(S(=O)(=O)Nc2ccc(OC)cc2OC)cn1C	56*	-3	-2	21	-4%
CC1CCN(CC(=O)Nc2ccc(S(=O)(=O)N3CCCC(C)C3)cc2)CC1 (stereo unspecified)	15	0	-1	1	nt
O=C(CCC1CCCN(Cc2ccc3c(c2)OCCO3)C1)NCc1ccc(F)c(F)c1 (stereo unspecified)	-1	0	-2	8	nt
CCc1cc(OCCN2C(=O)NC(C)(C)C2=O)ccc1Cl	72*	nt	nt	17	-3%
O=[N+]([O-])c1ccccc1NC(=S)N/N=C/c1ccc(O)c(O)c1	117*	4	53*	6	1.8µM*

Compound activity from PubChem BioAssay.
